Compounds without any hit were thinned out: in the full panel of roughly 83,000, 20% have a hit.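 96-well plates, one dose, 48 hours. Percent growth reported; active if below 10.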 Values without a mark were called inactive. Activity calls are given as the source filed them.
Columns and labels:
Assay in all cases: NCI-60 one-dose screen, 48 h (100 = growth as untreated, 0 = no growth, -100 = all killed)
Details in all cases: 10 µM
T-47D breast = system: T-47D breast
BT-549 breast = system: BT-549 breast
MDA-MB-435 melanoma = system: MDA-MB-435 melanoma
SW-620 colon = system: SW-620 colon
MCF7 breast = system: MCF7 breast
HCT-116 colon = system: HCT-116 colon
HCC-2998 colon = system: HCC-2998 colon
KM12 colon = system: KM12 colon

Compound | growth (T-47D breast) | growth (BT-549 breast) | growth (MDA-MB-435 melanoma) | growth (SW-620 colon) | growth (MCF7 breast) | growth (HCT-116 colon) | growth (HCC-2998 colon) | growth (KM12 colon)
Cc1c(Cl)cccc1NC(=O)CN1CCOCC1 | 96.1% | 97.4% | 98.7% | 94.5% | 98.1% | 97% | 103% | 97.3%
N#Cc1c(-c2ccc(Cl)cc2)csc1NC(=O)Nc1ccc(Cl)c(C(F)(F)F)c1 | -17.7% (active) | 6.57% (active) | 26% | 11.1% | 3.1% (active) | -14.7% (active) | 19.8% | 10.4%
O=C(NCCNC(=O)c1ccc(F)cc1)Nc1ccc(-n2cc(-c3ccncc3)c(-c3ccc(Cl)c(O)c3)n2)cc1 | 30.1% | -24.5% (active) | -5.7% (active) | 15.1% | 3.7% (active) | -24.2% (active) | -28.4% (active) | 0.713% (active)
Cc1cc(=O)n2nnc3cc(C(F)(F)F)ccc3n12 | 116% | 127% | 99.4% | 118% | 120% | 103% | 104% | 105%
COc1cc(/C=C2\CCCC3=C2NC(N)=NC3c2cc(OC)c(OC)c(OC)c2)cc(OC)c1OC (configuration not stated) | 27.5% | -38.7% (active) | -17.9% (active) | -22.3% (active) | 43% | -81.6% (active) | -35.2% (active) | -75.8% (active)
COc1ccc(C(=O)CC(CC(=O)c2ccc(OC)cc2)c2c(C)nn(-c3ccccc3)c2Cl)cc1 | 109% | 92% | 91.9% | 102% | 95.4% | 88.9% | 109% | 98%
CC(=O)/C(=C/c1ccc(Br)cc1)C(=O)c1ccccc1 | 86.5% | 96.9% | 65.9% | 58.2% | 43.4% | 12.2% |  | 58.6%
CNC(=O)c1cn(C2CC2)c2cc(N3CCN(C(=O)c4cc(OC)c(OC)c(OC)c4)CC3)c(F)cc2c1=O | 79% | 112% | 108% | 103% | 94.3% | 103% | 113% | 102%
C[C@]12CCC3c4ccc(O)cc4C[C@@H](CCCCCCCCCS(=O)CCCC(F)(F)C(F)(F)F)C3C1CC[C@@H]2O (some centres not stated) | 41.2% | 86.1% | 88.8% | 97.1% | 15.9% | 71.4% | 87% | 80.4%
COc1ccc2c(c1)C(CC(=O)NN)CCC2 (configuration not stated) | 105% | 103% | 103% | 106% | 95.6% | 104% |  | 105%
COc1ccc(CCN2CCC(Nc3nc4ccccc4n3Cc3ccc(F)cc3)CC2)cc1 | -3.86% (active) | 31.9% | -91.7% (active) | -54.8% (active) | -53.6% (active) | -39.4% (active) | -84.6% (active) | 17.7%
O=C(Nc1ccc(OS(=O)(=O)c2ccccc2)cc1)C1CCCCC1 | 85.4% | 84% | 100% | 102% | 97% | 72.1% | 92.4% | 88.5%
CCOC(=O)C1=CSC2=NC3=C(CCC/C3=C\c3ccc(Cl)cc3)C(c3ccc(Cl)cc3)N12 (configuration not stated) | 77.4% | 98.4% | 79.1% | 100% | 31.3% | 49.7% | 101% | 66.7%
CC1OC2CC(=O)OC2C2=C1C(=O)c1c(O)c3c(c(O)c1C2=O)C1CC(O)C3(O)C(C)O1 (configuration not stated) | -21.4% (active) | -98.7% (active) | -0.0926% (active) | -36.4% (active) | -71% (active) | -91.5% (active) | -28.4% (active) | -34.7% (active)
CCOc1ccccc1/C=N/N1CCCCCC1 | 99.1% | 103% | 114% | 96.1% | 79.2% | 100% | 93.5% | 106%
CCCCN1C(=O)CC(SC2CC(=O)N(CCCC)C2=O)C1=O (configuration not stated) | 106% | 104% | 108% | 110% | 102% | 105% |  | 107%

Compound | growth (T-47D breast) | growth (BT-549 breast) | growth (MDA-MB-435 melanoma) | growth (SW-620 colon) | growth (MCF7 breast) | growth (HCT-116 colon) | growth (HCC-2998 colon) | growth (KM12 colon)
c1cncc(-c2csc(-c3c[nH]c4ccccc34)n2)c1 | 64.1% | 89.2% | 86.9% | 102% | 77.3% | 82.6% | 107% | 81.8%
COc1cccc(-c2nc3sccn3c2-c2cccc(S(C)(=O)=O)c2)c1 | 98.7% | 103% | 110% | 104% | 79.6% | 104% | 94% | 109%
Cc1cc(Br)nnc1Br | 90.1% | 96.8% | 114% | 109% | 103% |  | 108% | 96.6%
CN1CCN(C2=Nc3ccccc3Oc3ccc(Cl)cc32)CC1 | 81.3% | 111% | 96.9% | 96.2% | 97.4% |  | 116% | 102%
CN(C)c1nc(N)c2nccnc2n1 | 104% | 104% | 106% | 99.2% | 96% | 104% |  | 101%
C[C@@H](C[C@H](CCO)c1ccccc1)c1ccc2ccccc2c1 | -58.3% (active) | -86.1% (active) | -75.3% (active) | -26.5% (active) | -63% (active) |  | -82.9% (active) | -42.3% (active)
O=C1/C(=C/c2ccc([N+](=O)[O-])s2)Oc2cc(Cl)ccc21 | 11.2% | -55% (active) | -25.7% (active) | -40.9% (active) | 4.42% (active) |  | 2.91% (active) | -28.4% (active)
OC[C@H]1OC([S-])[C@H](O)[C@@H](O)[C@@H]1O.[Au+] (some centres not stated) | 85.5% | 87.1% | 83.3% | 101% | 72.8% |  | 112% | 114%
COc1ccc(Cl)cc1Nc1nc(C(F)(F)F)ccc1C(=O)N/N=C/c1cc(OC)c(OC)c(OC)c1 | 29.7% | 15.9% | 37.1% | 16.7% | 17.8% |  | 8.93% (active) | 30.6%
CCCN1CN2C(=O)N3CN(CCC)CN4C(=S)N(C1)C2C34 (configuration not stated) | 90% | 89.5% | 106% | 108% | 87.7% |  | 106% | 101%
O=c1c(Br)ccc(Br)cc1Br | -44.1% (active) | 98.4% | -40.1% (active) | -46.5% (active) | -22.6% (active) | -88.1% (active) |  | -47% (active)
O=C(O)c1ccc(-n2cc(CNc3ccc(Cl)cc3)c(-c3ccccc3)n2)cc1 | 89.4% | 90.2% | 91.9% | 92.6% | 87.4% |  | 113% | 87.8%
NS(=O)(=O)c1ccc(Br)cc1 | 84.7% | 87.6% | 105% | 112% | 94% |  | 108% | 99.5%
CO[C@H]1CC(O[C@@H]2/C(C)=C/C[C@@H]3C[C@@H](C[C@]4(C=C[C@H](C)[C@@H](C5CCCCC5)O4)O3)OC(=O)[C@@H]3C=C(C)[C@@H](O)[C@H]4OC/C(=C\C=C\[C@@H]2C)[C@]43O)O[C@@H](C)C1O[C@H]1C[C@H](OC)[C@@H](O)[C@H](C)O1 (some centres not stated) | -51.2% (active) | -68.9% (active) | -97.1% (active) | -92.7% (active) | -24.1% (active) |  | -92.3% (active) | -88.6% (active)
Cc1cc(C)nc(NS(=O)(=O)c2ccc(Nc3nc4nc(NCc5ccccc5)nc(-c5ccc(O)cc5)c4c(=O)[nH]3)cc2)n1 | 25.1% | 34% | 32.1% | 11.2% | 16.1% |  | 19.5% | 29.6%

Source: PubChem BioAssay (NCI)
